Among the data in PubChem BioAssay AID488890 (Southern Research Specialized Biocontainment Screening …, 2010) are inhibition values, retold here.

Screen size: about 320,000 compounds; about 1,300 (0.41%) were called active. About 3% were inconclusive and are not listed. No rule for the calls is given here. These entries were drawn from the full list. Entries with a potency or affinity are not part of this list.

A word on the inhibition: it is the drop in the measured response relative to a control, in per cent.

The nature of this experiment: growth inhibition of non-replicating M. tuberculosis (AID 488890).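 Also: plate controls were DMSO cells for no effect and high antibiotic wells for full effect.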 The note with it: Mycobacterium tuberculosis non-replicating, at 25 µM, stronger effect = higher value.
For the compound `CSc1nc2n(n1)C(C)C1=C(CCCC1=O)N2` (configuration not stated), the inhibition is -15.3%.

Turning to `CC(=O)Nc1ccc(NC(=O)c2ccc(S(=O)(=O)N(C)c3ccccc3)cc2)cc1`, the inhibition was -4.01%.

`COc1ccc(C(=O)OCc2c(-c3ccccc3)ncc3ccccc23)cc1`: the inhibition was 14.9%.

On to `Cc1cccc(C(=O)NCCC(=O)Nc2ccc(C#N)cc2)c1`, for which the inhibition was -25.3%.

Take `Cc1cccc2nc(CSc3ccccc3C(=O)O)cn12`: the inhibition is 24.4%.

Turning to `Cc1cc(C)cc(NC(=O)C2CCCN(c3ncccn3)C2)c1` (configuration not stated), the inhibition worked out at 0.57%.

As for `c1cc(-c2cc3cc4c(cc3cn2)OCO4)cs1`, the inhibition came to 53.8%.

As to `O=S(=O)(c1cc(Cl)ccc1Cl)N1CCN(c2ccccn2)CC1`, the inhibition is 6.68%.

Take `O=S(=O)(CCN1CCN(c2ccccn2)CC1)c1ccc(F)cc1`: the inhibition worked out at 3.07%.

As for `CC(=O)Cn1c2ccccc2n2nc(CCC(=O)O)c(=O)nc12`, the inhibition is -25.9%.

Take `NC(=O)C1CCN(C(=O)COc2ccc(Nc3ccccc3)cc2)CC1`: the inhibition was found to be 24.7%.

Regarding `O=C(OCC(=O)N1CCCC1)c1ccccc1O`, the inhibition is 71.7%.

On to `CC1CCN(C(=O)COC(=O)c2cc3ccccc3oc2=O)CC1`, for which the inhibition was found to be 11.8%.

Take `O=C(COc1ccc(Cl)cc1)OCC(=O)N1CCCCCC1`: the inhibition worked out at 70.8%.

As to `Cc1cccc(C(=O)OCC(=O)N2CCCCCC2)c1`, the inhibition was 12%.

In the case of `O=C(OCC(=O)N1CCN(C(=O)COC(=O)c2ccc(O)cc2O)CC1)c1ccc(O)cc1O`, the inhibition is -2.13%.

With `CC1CCN(C(=O)c2cc3ccccc3cc2O)CC1`, the inhibition was 62%.

As to `O=C(c1cc2ccccc2cc1O)N1CCCC1`, the inhibition was 5.6%.

Regarding `O=[N+]([O-])c1cccc(-c2csc(N/N=C/c3cccc(O)c3)n2)c1`, the inhibition stood at 4.67%.

Take `COc1ccc(C(OC(=O)c2ccco2)C(=O)NC2CCCC2)cc1` (configuration not stated): the inhibition was -11.4%.

Take `CCc1ccc(C(=O)NCc2cnn(C)c2)s1`: the inhibition was found to be 6.54%.

As to `Cc1ccc(SCC(=O)O/N=C(\N)c2cccnc2)cc1`, the inhibition was determined as 67.7%.

Take `O=C(/C=C/Nc1ccc(Oc2ccccc2Cl)cc1)c1ccco1`: the inhibition amounted to 61.8%.

As to `Cc1cccc(-n2ccnc2SCC(=O)Nc2nccs2)c1`, the inhibition came to 15.5%.

Regarding `O=C(NCc1nc2ccccc2[nH]1)c1ccc([N+](=O)[O-])cc1`, the inhibition came out at 4.71%.

Turning to `O=C(Cc1nc2ccccc2[nH]1)c1ccc([N+](=O)[O-])cc1`, the inhibition worked out at 6.15%.

As to `Cc1cc(C(=O)CN2C(=O)C(=O)N(Cc3ccco3)C2=O)c(C)n1CCc1ccccc1`, the inhibition turned out to be 54.3%.

Consider `Cc1cccc(NC(=O)COc2ccc3oc4c(c3c2)CCCC4)n1`, for which the inhibition was 75.9%.

In the case of `Cc1ccnc(NC(=O)COc2ccc3oc4c(c3c2)CCCC4)c1`, the inhibition is 76.9%.

For `COc1ccc(CNC(=O)Nc2ccc([N+](=O)[O-])cc2)cc1`, the inhibition is -6.85%.

For `O=C(NCCCn1ccnc1)c1ccc(Cl)c(S(=O)(=O)N2CCOCC2)c1`, the inhibition was determined as 2.9%.

As for `C/C(CC(=O)Nc1cccnc1)=N\NC(=O)C(=O)Nc1cccc(C)c1`, the inhibition stood at 6.84%.

As to `CCOCCn1ccc2c(OCC(=O)Nc3ccccc3F)cccc2c1=O`, the inhibition worked out at 4.93%.

In the case of `Cc1ccc(OCCNC(=O)c2cccc(C)c2)cc1`, the inhibition worked out at 49.8%.

Regarding `COc1cccc(OCCNC(=O)c2cccc(OC)c2)c1`, the inhibition was 7.64%.

Take `O=C(NCCOc1ccccc1)c1cc(C(=O)NCCOc2ccccc2)cc([N+](=O)[O-])c1`: the inhibition was -6.28%.

For the compound `COc1cccc(OCCNC(=O)c2ccc(C)cc2)c1`, the inhibition came out at 37.6%.

`CCCN(C(=O)c1ccco1)c1nnc(-c2ccccc2C)s1`: the inhibition came to 72.7%.

Consider `COc1cc(C(=O)N[C@H](C(=O)NC2CCCCCC2)C(C)C)cc(OC)c1OC`, for which the inhibition was found to be 2.31%.

As to `Cc1ccc(C(=O)OCC(=O)Nc2ccc3c(c2)OCO3)c(O)c1`, the inhibition is -15.4%.

As for `O=C(COC(=O)c1cccnc1Cl)c1ccc2c(c1)OCCO2`, the inhibition amounted to 5.13%.

Regarding `O=C(COC(=O)c1cc(Br)ccc1O)Nc1ccc2c(c1)OCCO2`, the inhibition worked out at 76.5%.

In the case of `O=C(COC(=O)c1cc(Cl)ccc1O)Nc1ccc2c(c1)OCCO2`, the inhibition was found to be 71.7%.

Take `CC1=C(C(=O)OCc2ccccc2)C(c2ccc([N+](=O)[O-])cc2)NC(=O)N1` (configuration not stated): the inhibition is 8.66%.

For the compound `Cc1ccc(-n2cc3c(=O)n(C)c(=O)n(C)c3c2)cc1C`, the inhibition was found to be 13.7%.

Regarding `COc1cc2[nH]c(=S)nc(NCc3cccs3)c2cc1OC`, the inhibition was -37%.

Consider `CCOC(=O)CC(=O)Nc1ccc(C)cc1`, for which the inhibition came out at 60.5%.

As to `COC(=O)c1ccc(NC(=O)NS(=O)(=O)c2ccc(C)cc2)cc1`, the inhibition was 16.8%.

Take `CCOC(=O)c1ccc(S(=O)(=O)NNS(=O)(=O)c2ccc(C)cc2)cc1`: the inhibition worked out at 3.23%.

For the compound `CCOC(=O)c1ccc(NC(=O)CCC(=O)OC)cc1`, the inhibition was found to be 3.53%.

In the case of `COC(=O)C(C)NC(=O)c1ccc(C(C)(C)C)cc1` (configuration not stated), the inhibition was -13.9%.

Consider `Cc1oc(-c2ccccc2F)nc1CS(=O)(=O)CC(=O)NCCCc1ccccc1`, for which the inhibition was -19.5%.

On to `Cc1ccc(C(C)NC(=O)c2ccco2)cc1` (configuration not stated), for which the inhibition amounted to 71.4%.

For the compound `CCC(=O)C1CCCN(C(=O)CCc2nnc(-c3ccc4c(c3)OCO4)o2)C1` (configuration not stated), the inhibition is -3.37%.

As to `Oc1ccccc1N=N/C(=N/Nc1ccccc1O)c1ccccc1`, the inhibition stood at 22.9%.

As for `O=C(O)c1ccccc1N=N/C(=N/Nc1cc(S(=O)(=O)O)ccc1O)c1ccccc1`, the inhibition was -12.5%.

Take `CC(=O)OC(C(=O)NC1CCCCC1)c1ccncc1` (configuration not stated): the inhibition is -2.68%.

Turning to `CSC1=NSC2=NC(=O)/C(=C/c3coc4ccccc4c3=O)C(=N)N12`, the inhibition is -10.1%.

For `CSC1=NSC2=NC(=O)/C(=C\c3coc4ccccc4c3=O)C(=N)N12`, the inhibition is -4.28%.

For the compound `CCOc1ccc(Nc2ccc(N3C(=O)CCC3=O)cc2[N+](=O)[O-])cc1`, the inhibition stood at 7.14%.

Turning to `Cc1sc(NC(=O)c2cccc(N3C(=O)CCC3=O)c2)nc1-c1ccccc1`, the inhibition is -5.52%.

Turning to `CCN(CC)S(=O)(=O)c1cccc(-c2nnc(SCC(=O)NC)n2N)c1`, the inhibition was -7.59%.

As to `Cc1ccc(N/C=C/C(=O)c2cccs2)cc1C`, the inhibition worked out at 35.6%.

On to `COc1cc(NC(=O)C/C(C)=N/NC(=O)c2cccc(O)c2)c(OC)cc1Cl`, for which the inhibition is 45.4%.

In the case of `COc1ccc(NC(=O)CCC(=O)c2cccs2)cc1Cl`, the inhibition was 1.43%.

On to `COc1cc(NC(=O)C/C(C)=N/NC(=O)c2ccccn2)c(OC)cc1Cl`, for which the inhibition was found to be 69.5%.

Consider `Cc1ccc(NC(=O)COC(=O)CCC(=O)c2cccs2)cc1C`, for which the inhibition came to 59.8%.

Consider `COc1ccc(NC(=O)CCC(=O)c2cccs2)c(OC)c1`, for which the inhibition was -6.26%.

Turning to `Cc1ccc(NC(=O)COC(=O)CCC(=O)c2cccs2)cc1`, the inhibition came to 69%.

Take `Cc1ccc(NC(=O)CCC(=O)c2cccs2)cc1`: the inhibition was 8.3%.

Consider `O=C(CSc1n[nH]c(-c2ccc(S(=O)(=O)NC3CCCCC3)cc2)n1)N1CCCC1`, for which the inhibition was 12.1%.

Consider `O=C(CCc1nc2ccccc2c(=O)[nH]1)NCCN1C(=O)S/C(=C\c2ccccc2Cl)C1=O`, for which the inhibition came out at 7.97%.
